# “And” between values parts separate entries of the source, which are not always exact repeats. Equal entries are not always repeated. Inconclusive results are not listed. The source made the active and inactive calls. The call rests on the fitted dose curve; in most records, active means well fitted activation curve with a large enough effect in the repeat runs; inconclusive means weak or mixed curves; inactive means no such curve, though single readings can be large or run the other way.
# Biological target: Nuclear receptor subfamily 1 group I member 2 (Rattus norvegicus) (UniProt Q9R1A7)
# Experiment: Rat pregnane X receptor (rPXR) activation by small molecules, qHTS assay (AID 1346983); further: nearly all actives have a fitted effect of over 20% in size
# Details: rPXR luciferase reporter cells, One-Glo luminescence, 24 h; max activation: hits give high values
# Description: National Center for Advancing Translational Sciences [NCATS] NIH Chemical Genomics Center [NCGC] U.S. Environmental Protection Agency [EPA] National Institutes of Environmental Health Sciences [NIEHS] National Toxicology Program [NTP] Assay overview: The Pregnane X receptor (PXR), a ligand activated nuclear receptor plays a critical role in the regulation of genes involved in drug metabolism and transporters. PXR binds xenobiotics and when compounds interact with PXR produces enhanced expression of CYP3A genes. In humans PXR activation and CYP3A4 induction can be problematic due to their interactions with co-medicated drugs and decrease their efficacy or increase their own metabolism. However, there are known species-specific differences with regard to PXR activation that should be taken into account when animal PXR data are extrapolated to humans. A cell based rat PXR (rPXR) assay (developed by Puracyp, Inc., CA) was used to assess the activation of rPXR.
# Assay Protocol Summary: rPXR cells were dispensed at 2,000 per well in 5uL of assay medium into white, solid-bottom 1536-well plates using a Multidrop Combi dispenser (Thermo Scientific). The assay plates were incubated at 37 C for 5hr before transferring 23 nL of test compounds dissolved in DMSO and positive control via Pintool station (Wako). The assay plates were incubated at 37 C for 24 hr. Then 5ul One-Glo assay reagent (Promega) was added to each plate by a Flying Reagent Dispenser (FRD, Aurora Discovery) and following 30 min incubation at room temperature, luciferase activity was quantified on a ViewLux plate reader (Perkin Elmer).
# On the % scale 0 is the no-effect control and ±100 the full control effect; potency means the concentration at half of the fitted maximal effect.
# Nuclear receptor subfamily 1 group I member 2 (Rattus norvegicus), sequence (Q9R1A7 whole entry, looked up): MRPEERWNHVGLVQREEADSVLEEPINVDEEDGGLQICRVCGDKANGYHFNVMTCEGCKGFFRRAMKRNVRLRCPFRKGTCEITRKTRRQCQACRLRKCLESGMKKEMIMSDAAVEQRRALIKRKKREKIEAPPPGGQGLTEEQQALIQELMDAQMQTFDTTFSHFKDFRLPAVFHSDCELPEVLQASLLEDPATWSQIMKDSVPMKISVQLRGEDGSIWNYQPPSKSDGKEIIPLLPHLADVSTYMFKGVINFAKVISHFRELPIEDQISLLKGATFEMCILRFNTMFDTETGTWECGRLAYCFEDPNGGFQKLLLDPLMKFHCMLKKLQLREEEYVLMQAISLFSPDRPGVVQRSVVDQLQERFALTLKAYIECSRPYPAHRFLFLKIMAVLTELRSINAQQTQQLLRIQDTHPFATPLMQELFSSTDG
SMILES,max activation,Potency
N[C@@H](CSSC[C@H](N)C(=O)O)C(=O)O,-1.39% (inactive),
CNCC[C@H](Oc1cccc2ccccc12)c1cccs1,-8.93% (inactive),
COc1cc(C=C2CCC/C(=C\c3ccc(O)c(OC)c3)C2=O)ccc1O,-7.88% (inactive),
CC(C)N=C(N)/N=C(\N)Nc1ccc(Cl)cc1,-16.8% (inactive),
CCCCCCCCCCOCC(O)CN (stereo not given),-17.7% (inactive),
C[C@@]12C(=O)OC(=O)[C@]1(C)C1CCC2O1,-13% (inactive),
CCN(CC)CCCN(c1ccccc1)C1Cc2ccccc2C1,-18.4% (inactive),
CCCSS/C(CCO)=C(\C)N(C=O)Cc1cnc(C)nc1N,9.56% (inactive),
CC1=C(/C=C/C(C)=C/C=C/C(C)=C/C(=O)Nc2ccc(O)cc2)C(C)(C)CCC1,-17.3% (inactive),
CN1[C@@H]2CC[C@H]1CC(OC(=O)C(CO)c1ccccc1)C2 (stereo not given in full),-0.936% (inactive),
COC(=O)C1=C(C)NC(C)=C(C(=O)OCCCN2CCC(c3ccccc3)(c3ccccc3)CC2)C1c1cccc([N+](=O)[O-])c1 (stereo not given),,5.01 µM (active)
CCOC(=O)C1=C(C)NC(C)=C(C(=O)OCC)C1c1ccccc1/C=C/C(=O)OC(C)(C)C,,3.55 µM (active)
COc1cccc(CCc2ccccc2OCC(CN(C)C)OC(=O)CCC(=O)O)c1 (stereo not given),-1.75% (inactive),
NCCCC(O)(P(=O)(O)O)P(=O)(O)O,-1.25% (inactive),
CCN(CC)CCOc1ccc(C(O)(Cc2ccc(Cl)cc2)c2ccc(C)cc2)cc1 (stereo not given),-4.47% (inactive),
O=C1Nc2ccc(Cl)cc2[C@@](C#CC2CC2)(C(F)(F)F)O1,,28.2 µM (active)
C=C(c1ccc(C(=O)O)cc1)c1cc2c(cc1C)C(C)(C)CCC2(C)C,-18.2% (inactive),
O[C@@H](c1cc(C(F)(F)F)nc2c(C(F)(F)F)cccc12)[C@H]1CCCCN1,-16.9% (inactive),
CCCN(CCc1cccs1)[C@H]1CCc2c(O)cccc2C1,-1.95% (inactive),
O=C1OC(OC(=O)c2cccnc2Nc2cccc(C(F)(F)F)c2)c2ccccc21 (stereo not given),-3.51% (inactive),

SMILES,max activation,Potency
CCCCCCCC/C=C\CCCCCCCC(=O)NCc1ccc(O)c(OC)c1,-4.67% (inactive),
Cc1c(C)n(Cc2ccccc2)c2ccc(C(=O)OCCN(C)C)cc12,1.71% (inactive),
C[C@H]1O[C@@H](O[C@H]2[C@@H](O)C[C@H](O[C@H]3[C@@H](O)C[C@H](O[C@H]4CC[C@@]5(C)[C@H](CC[C@@H]6[C@@H]5C[C@@H](O)[C@]5(C)[C@@H](C7=CC(=O)OC7)CC[C@]65O)C4)O[C@@H]3C)O[C@@H]2C)C[C@H](O)[C@@H]1O,-1.12% (inactive),
Nc1ncnc2c1ncn2[C@@H]1O[C@H](COP(=O)(O)O)[C@@H](O)[C@H]1O,-2.61% (inactive),
CCCCCCCCCCCCCCNCCO,11.2% (inactive),
NC(=O)C(=O)N/N=C/c1ccc([N+](=O)[O-])o1,-0.701% (inactive),
CN(Cc1cc(Br)cc(Br)c1N)C1CCCCC1,-3.03% (inactive),
COc1ccccc1OCCNCC(O)COc1cccc2[nH]c3ccccc3c12 (stereo not given),7.65% (inactive),
CC(=O)Oc1ccc(C2(c3ccc(OC(C)=O)cc3)C(=O)Nc3ccccc32)cc1,-4.61% (inactive) and -2.34% (inactive),
CC(NCCC(c1ccccc1)c1ccccc1)c1ccccc1 (stereo not given),-19.7% (inactive),
COc1cc(C(=O)NS(=O)(=O)c2ccccc2C)ccc1Cc1cn(C)c2ccc(NC(=O)OC3CCCC3)cc12,-0.0293% (inactive),
CCCCN(CCCC)CCC(O)c1cc2c(Cl)cc(Cl)cc2c2cc(C(F)(F)F)ccc12 (stereo not given),-2.62% (inactive),
CC(CN(C)C)CN1c2ccccc2CCc2ccccc21 (stereo not given),-1.19% (inactive),
CCCCOc1ccc(C(=O)CCN2CCCCC2)cc1,-1.67% (inactive),
CCN(CC)CCSC(=O)C(c1ccccc1)c1ccccc1,3.39% (inactive) and -0.327% (inactive),
CCOC(=O)[C@@](C)(N)Cc1ccc(O)c(O)c1,-0.299% (inactive),
CO[C@H]1C=CO[C@@]2(C)Oc3c(C)c(O)c4c(O)c(cc(O)c4c3C2=O)NC(=O)/C(C)=C\C=C/[C@H](C)[C@H](O)[C@@H](C)[C@@H](O)[C@@H](C)[C@H](OC(C)=O)[C@@H]1C,-1.49% (inactive),
S=P(N1CC1)(N1CC1)N1CC1,-4.01% (inactive),
Cc1cccc(C)c1NC(=O)CN1CCN(CCCC(c2ccc(F)cc2)c2ccc(F)cc2)CC1,3.4% (inactive),
C[n+]1c2cc(N)ccc2cc2ccc(N)cc21 (tested in a mixture with another compound),-10.5% (inactive),
